Reference: PubChem BioAssay AID1159580 (chemical genetic matrix, 2015)
The campaign covered roughly 5,500 compounds. About 2,000 (36%) were called active. Not shown: some 18% with an inconclusive outcome. Some of the results follow. A number with no mark means an inactive call. No stated cut-off is given here; in the data, active means normalized growth mostly below about 0.91 (no sharp cut-off); inconclusive means no clear call, values can overlap the other calls; inactive means mostly above about 0.92.

Experiment: chemical genetic growth profiling, strain panel (AID 1159580);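 further: tested at 20 µM; growth read once vehicle control cultures reached saturation at 30 °C; 1 = growth at the plate median or of vehicle wells; lower values mean less growth of the strain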
Conditions: growth OD

With O=c1oc2ccccc2c(O)c1Cc1c(O)c2ccccc2oc1=O the normalized growth (S. cerevisiae deletion strains, locus YJR066W, strain TOR1, active compounds read low) was 0.859, the normalized growth (S. cerevisiae deletion strains, locus YKL009W, strain mrt4, active compounds read low) was 0.944 and the normalized growth (S. cerevisiae deletion strains, locus YKL068W, active compounds read low) was 0.959. The normalized growth (S. cerevisiae deletion strains, locus YKL085W, strain MDH1 (second series), active compounds read low) was 0.923 (active), the normalized growth (S. cerevisiae deletion strains, locus YKL085W, strain MDH1, active compounds read low) was 0.923 (active) and the normalized growth (S. cerevisiae deletion strains, locus YKL160W, strain elf1, active compounds read low) was 1.01. The normalized growth (S. cerevisiae deletion strains, locus YKR001C, strain vps1, active compounds read low) was 0.962, the normalized growth (S. cerevisiae deletion strains, locus YKR026C, strain gcn3, active compounds read low) was 1.02 and the normalized growth (S. cerevisiae deletion strains, locus YKR091W, strain srl3, active compounds read low) was 0.999. For the same molecule, the normalized growth (S. cerevisiae deletion strains, locus YLL001W, strain dnm1, active compounds read low) was 1.03, the normalized growth (S. cerevisiae deletion strains, locus YLL026W, active compounds read low) was 0.996 and the normalized growth (S. cerevisiae deletion strains, locus YLL041C, strain sdh2, active compounds read low) was 0.987. For the same molecule, the normalized growth (S. cerevisiae deletion strains, locus YLR027C, strain aat2, active compounds read low) was 0.992, the normalized growth (S. cerevisiae deletion strains, locus YLR039C, strain RIC1, active compounds read low) was 1.01 and the normalized growth (S. cerevisiae deletion strains, locus YLR058C, strain SHM2, active compounds read low) was 1. For the same molecule, the normalized growth (S. cerevisiae deletion strains, locus YLR102C, strain apc9, active compounds read low) was 0.964, the normalized growth (S. cerevisiae deletion strains, locus YLR113W, strain HOG1, active compounds read low) was 0.965 and the normalized growth (S. cerevisiae deletion strains, locus YLR221C, strain rsa3, active compounds read low) was 0.994. For the same molecule, the normalized growth (S. cerevisiae deletion strains, locus YLR258W, strain gsy2, active compounds read low) was 1, the normalized growth (S. cerevisiae deletion strains, locus YLR262C, strain YPT6 (second series), active compounds read low) was 0.975 and the normalized growth (S. cerevisiae deletion strains, locus YLR262C, strain YPT6, active compounds read low) was 1.01. For the same molecule, the normalized growth (S. cerevisiae deletion strains, locus YLR268W, strain sec22, active compounds read low) was 1, the normalized growth (S. cerevisiae deletion strains, locus YLR320W, strain mms22, active compounds read low) was 0.989 and the normalized growth (S. cerevisiae deletion strains, locus YLR330W, strain CHS5, active compounds read low) was 0.993. For the same molecule, the normalized growth (S. cerevisiae deletion strains, locus YLR342W, strain FKS1 (second series), active compounds read low) was 1.03, the normalized growth (S. cerevisiae deletion strains, locus YLR342W, strain FKS1, active compounds read low) was 1 and the normalized growth (S. cerevisiae deletion strains, locus YLR357W, strain rsc2, active compounds read low) was 1.01. It also gave a normalized growth (S. cerevisiae deletion strains, locus YLR370C, strain arc18, active compounds read low) of 1, a normalized growth (S. cerevisiae deletion strains, locus YLR371W, strain rom2, active compounds read low) of 0.968 and a normalized growth (S. cerevisiae deletion strains, locus YLR384C, strain iki3, active compounds read low) of 1. The normalized growth (S. cerevisiae deletion strains, locus YLR418C, strain cdc73, active compounds read low) was 0.948, the normalized growth (S. cerevisiae deletion strains, locus YML016C, strain PPZ1, active compounds read low) was 1 and the normalized growth (S. cerevisiae deletion strains, locus YML032C, strain rad52, active compounds read low) was 0.986. It also gave a normalized growth (S. cerevisiae deletion strains, locus YML120C, strain ndi1, active compounds read low) of 1.02, a normalized growth (S. cerevisiae deletion strains, locus YML124C, strain tub3, active compounds read low) of 0.961 and a normalized growth (S. cerevisiae deletion strains, locus YMR058W, strain fet3, active compounds read low) of 1. For the same molecule, the normalized growth (S. cerevisiae deletion strains, locus YMR078C, strain ctf18, active compounds read low) was 0.958, the normalized growth (S. cerevisiae deletion strains, locus YMR125W, strain sto1, active compounds read low) was 1.02 and the normalized growth (S. cerevisiae deletion strains, locus YMR129W, active compounds read low) was 1.01. For the same molecule, the normalized growth (S. cerevisiae deletion strains, locus YMR205C, strain PFK2, active compounds read low) was 1, the normalized growth (S. cerevisiae deletion strains, locus YMR223W, strain ubp8, active compounds read low) was 0.953 and the normalized growth (S. cerevisiae deletion strains, locus YMR231W, strain pep5, active compounds read low) was 1. It also gave a normalized growth (S. cerevisiae deletion strains, locus YMR307W, strain GAS1, active compounds read low) of 0.947, a normalized growth (S. cerevisiae deletion strains, locus YNL067W, strain RPL9B, active compounds read low) of 0.987 and a normalized growth (S. cerevisiae deletion strains, locus YNL071W, strain lat1, active compounds read low) of 1.02. For the same molecule, the normalized growth (S. cerevisiae deletion strains, locus YNL128W, strain TEP1, active compounds read low) was 0.998, the normalized growth (S. cerevisiae deletion strains, locus YNL153C, strain GIM3, active compounds read low) was 1 and the normalized growth (S. cerevisiae deletion strains, locus YNL183C, strain NPR1, active compounds read low) was 0.949. For the same molecule, the normalized growth (S. cerevisiae deletion strains, locus YNL209W, strain ssb2, active compounds read low) was 0.999, the normalized growth (S. cerevisiae deletion strains, locus YNL233W, strain BNI4, active compounds read low) was 1 and the normalized growth (S. cerevisiae deletion strains, locus YNL248C, strain rpa49, active compounds read low) was 1.05. For the same molecule, the normalized growth (S. cerevisiae deletion strains, locus YNL250W, strain rad50, active compounds read low) was 0.958, the normalized growth (S. cerevisiae deletion strains, locus YNL271C, strain bni1, active compounds read low) was 0.942 and the normalized growth (S. cerevisiae deletion strains, locus YNL298W, strain CLA4, active compounds read low) was 0.932. The normalized growth (S. cerevisiae deletion strains, locus YNL307C, strain MCK1, active compounds read low) was 0.973, the normalized growth (S. cerevisiae deletion strains, locus YNL322C, strain KRE1 (second series), active compounds read low) was 0.98 and the normalized growth (S. cerevisiae deletion strains, locus YNL322C, strain KRE1, active compounds read low) was 0.987. The normalized growth (S. cerevisiae deletion strains, locus YNR049C, strain mso1, active compounds read low) was 0.996, the normalized growth (S. cerevisiae deletion strains, locus YNR052C, strain pop2, active compounds read low) was 0.97 and the normalized growth (S. cerevisiae deletion strains, locus YOL012C, strain htz1) was 1.21. It also gave a normalized growth (S. cerevisiae deletion strains, locus YOL147C, strain pex11, active compounds read low) of 0.961, a normalized growth (S. cerevisiae deletion strains, locus YOR001W, strain rrp6, active compounds read low) of 0.997 and a normalized growth (S. cerevisiae deletion strains, locus YOR061W, strain CKA2, active compounds read low) of 1. It also gave a normalized growth (S. cerevisiae deletion strains, locus YOR069W, strain VPS5, active compounds read low) of 0.99, a normalized growth (S. cerevisiae deletion strains, locus YOR070C, strain gyp1, active compounds read low) of 1 and a normalized growth (S. cerevisiae deletion strains, locus YOR080W, strain dia2, active compounds read low) of 1. The normalized growth (S. cerevisiae deletion strains, locus YOR083W, strain WHI5, active compounds read low) was 0.968, the normalized growth (S. cerevisiae deletion strains, locus YOR106W, strain vam3, active compounds read low) was 1.04 and the normalized growth (S. cerevisiae deletion strains, locus YOR136W, strain idh2, active compounds read low) was 0.988. For the same molecule, the normalized growth (S. cerevisiae deletion strains, locus YOR144C, strain elg1, active compounds read low) was 0.968, the normalized growth (S. cerevisiae deletion strains, locus YOR184W, strain ser1, active compounds read low) was 0.978 and the normalized growth (S. cerevisiae deletion strains, locus YOR231W, strain MKK1, active compounds read low) was 0.954. It also gave a normalized growth (S. cerevisiae deletion strains, locus YOR265W, strain rbl2, active compounds read low) of 1, a normalized growth (S. cerevisiae deletion strains, locus YOR270C, strain vph1, active compounds read low) of 1.06 and a normalized growth (S. cerevisiae deletion strains, locus YOR290C, strain snf2, active compounds read low) of 1.01. For the same molecule, the normalized growth (S. cerevisiae deletion strains, locus YOR316C, strain cot1, active compounds read low) was 0.968, the normalized growth (S. cerevisiae deletion strains, locus YPL051W, strain arl3, active compounds read low) was 1 and the normalized growth (S. cerevisiae deletion strains, locus YPL078C, strain atp4, active compounds read low) was 1.02. It also gave a normalized growth (S. cerevisiae deletion strains, locus YPL106C, strain sse1, active compounds read low) of 0.952, a normalized growth (S. cerevisiae deletion strains, locus YPL240C, strain hsp82, active compounds read low) of 0.997 and a normalized growth (S. cerevisiae deletion strains, locus YPL241C, strain CIN2, active compounds read low) of 0.987. For the same molecule, the normalized growth (S. cerevisiae deletion strains, locus YPL256C, strain CLN2, active compounds read low) was 0.914, the normalized growth (S. cerevisiae deletion strains, locus YPR119W, strain clb2, active compounds read low) was 0.966 and the normalized growth (S. cerevisiae deletion strains, locus YPR141C, strain kar3, active compounds read low) was 0.948. The normalized growth (S. cerevisiae deletion strains, locus YPR163C, strain tif3, active compounds read low) was 0.958, the normalized growth (S. cerevisiae deletion strains, locus YPR167C, strain met16, active compounds read low) was 0.958 and the normalized growth (S. cerevisiae deletion strains, strain wtn01, active compounds read low) was 0.978. For the same molecule, the normalized growth (S. cerevisiae strains, strain wild type, active compounds read low) was 0.998.
